This is an account of results in ChEMBL document CHEMBL4513216, “Probing the Open Global Health Chemical Diversity Library for Multistage-Active Starting Points for Next-Generation Antimalarials” (ACS Infect Dis, 2020).

About 2,700 (4%) of roughly 68,000 compounds showed an effect of 50% or more. The sample holds strong results, similar compounds and a random draw of the others, so the mix is not that of the screen.

This experiment has as its system Plasmodium berghei. In words: Screen against P. berghei liver stage (PbLuc), transformed with Luciferase, at 2uM. The experiment is classed as functional, HepG2. Particulars: tested at 2 uM.
For `O=C(NC1CCCC1)[C@@H]1C[C@@H]2CCN(Cc3ccoc3)C[C@H]2O1`, the INHIBITION was 3.18%. Then `COc1no[n+]([O-])c1-c1ccccc1`, with 32.19%; and `CCN(CC)CCN(CC(C)C)c1cc(C(F)(F)F)nc2ncnn12`, with -13.12%. Then `CCc1nc(C)c(-c2nccn2CC2CC(=O)N(CC)C2)[nH]1` (stereo unspecified), with -5.65%; and `Cc1occc1C(=O)N1CCC(C(O)c2ccc(F)cc2)CC1` (stereo unspecified), with 47.25%; and `Cc1ccc(S(=O)(=O)NCC(C)C#N)cc1Br` (stereo unspecified), with 4.88%.

As to `COc1ccc(NC(=O)CCC2CCCN(S(=O)(=O)C3CC3)C2)cc1Cl` (stereo unspecified), the INHIBITION amounted to 13.99%.

Consider `CCCc1noc(CCCC(=O)N2CCCC2c2cnn(C)c2)n1` (stereo unspecified), for which the INHIBITION is recorded as 54.99%. Consider `CC(C)c1cccc(N2CCCC3(CCC(=O)N(C4CC4)C3)C2)n1` (stereo unspecified), for which the INHIBITION was -90.99%. On to `COC(=O)c1ccc(CN(C)C(=O)c2cnsn2)cc1`, for which the INHIBITION is on record as -18.04%. To `CCc1csc(C2CCCN(C(=O)C3=NN(CC)C(=O)CC3)C2)n1` (stereo unspecified) belongs 3.9%; to `CC(C)NC(=O)N1CCN(CC2CC2)CC2(CNC(=O)C2)C1` (stereo unspecified), 13.38%. On to `COCCC(=O)N1CC[C@@H](N(C)C)[C@@H]1Cc1ccccc1`, for which the INHIBITION was 2.71%.

For the compound `COc1ccc(-c2csc3c2c(N)nc(=O)n3CC(N)=O)cc1`, the INHIBITION came to 23.16%. To `NC(=O)c1cc2c(nc1N)CCN(C(=O)C1CCCCC1)C2` belongs 6.97%; to `CNC(=O)C1(CCCc2cccnc2)CCCCN1` (stereo unspecified), 32.95%. On to `Cc1oncc1C(=O)NCC(c1ccccc1Cl)N1CCOCC1` (stereo unspecified), for which the INHIBITION is recorded as 8.6%. Then `CCn1cnnc1C1CCN(C(=O)COc2ccccc2OC)CC1`, with -16.51%; and `CCCc1noc(C2CCN(C(=O)C3CCCO3)CC2)n1` (stereo unspecified), with 15.58%. To `Cc1cccc(CN2CCc3nnc(CN4CCCC4=O)n3CC2)n1` belongs -43.47%; to `O=C(O)c1cc(NS(=O)(=O)c2cccc(Cl)c2F)ccc1Cl`, 36.65%; to `COc1cccc(CN(Cc2ccco2)Cc2[nH]cnc2C)c1`, 28.07%. Regarding `CC(C)N(Cc1cccc(Cl)c1)Cc1nnsc1Cl`, the INHIBITION was 16.72%.

For the compound `COc1cccc(CN2CCc3nc4ccsc4c(=O)n3CC2)c1`, the INHIBITION is given as 34.9%. On to `O=C(NC1CCCC1)O[C@H]1COCCN(c2nc3ccccc3o2)C1`, for which the INHIBITION stood at 52.91%. To `Cc1cc(C)n(C2CCCN(C(=O)c3ccnc(N(C)C)c3)C2)n1` (stereo unspecified) belongs 3.17%; to `Cc1c[nH]nc1C1CCN(C(=O)C2CCCC2)C1` (stereo unspecified), 41.21%; to `O=C(c1ccc[nH]1)N1CCc2c(COCc3ccncc3)cncc2C1`, -18.76%. To `Cc1ccc(Oc2ncccc2C(=O)N(C)CCCN(C)C)c(C)c1` belongs 32.85%; to `Cc1ccc(C)c(CC(=O)NC2CCC(N3C(=O)CCC3=O)CC2)c1` (stereo unspecified), -37.65%; to `CN(CC(F)(F)F)C(=O)Cn1cc(NC(=O)C(C)(C)C)cn1`, -48.48%. `O=C1O[C@@H]2CN(c3ccccn3)C[C@@H]2N1CCCc1ccc(F)cc1`: the INHIBITION is recorded as 12.55%.

Consider `Cc1nnc(C(C)NCC2(c3c(F)cccc3F)CCCC2)o1` (stereo unspecified), for which the INHIBITION is listed as 50.9%. Turning to `Cc1ccc(NC(=O)C2CSCN2C(=O)c2cnccn2)c(C)c1` (stereo unspecified), the INHIBITION came out at 51.21%. To `CC(C)CNC(=O)Nc1ccc(CN2CCOC2=O)cc1` belongs -15.92%. Then `COCc1cn(CC2CCN(Cc3cc(C)[nH]n3)CC2)nn1`, with 26.3%.

As for `Cc1cscc1-c1nc(C2CCOC2)no1` (stereo unspecified), the INHIBITION is on record as 10.22%.

Take `Cc1ccc(C(=O)N2CCN(Cc3ccccc3)CC2)n1C`: the INHIBITION came to 52.17%. Then `COc1ccc(Br)cc1NCC(=O)NC(C)(C#N)C1CC1` (stereo unspecified), with -0.46%.

For the compound `CNC(=O)[C@H]1C[C@H]2CN(C(=O)Nc3ccccc3)C[C@@H]1O2`, the INHIBITION was 7.35%. To `COc1ccc(OCCC(=O)N2CCCC2Cn2cccn2)cc1` (stereo unspecified) belongs -28.79%; to `O=c1c2sccc2nc2n1CCN(Cc1ccsc1)CC2`, 63.66%. As to `O=C(CC1CCCCC1)N1C[C@@H]2CC[C@H]1CN(Cc1cccnc1)C2`, the INHIBITION is reported as 9.56%.

On to `CN(Cc1cccc(F)c1)C(=O)CN1CCCC(Cn2cncn2)C1` (stereo unspecified), for which the INHIBITION was 53.1%. As for `O=C(CN1CCCCC1)Nc1cc(C(F)(F)F)ccc1-n1cccc1`, the INHIBITION is reported as 18.54%.

As for `CCN(CC)S(=O)(=O)NCC(O)c1c(Cl)cccc1Cl` (stereo unspecified), the INHIBITION was determined as 51%.

Regarding `CC(C(=O)NCc1ccc(F)cc1)N(C)CCN1CCOCC1` (stereo unspecified), the INHIBITION was determined as 10.71%. To `O=S(=O)(C1CC1)N1CCc2onc(COc3ccccn3)c2C1` belongs 16.03%; to `CC1(c2ncc(CN3CCN(c4ncccn4)CC3)cn2)CCCCO1` (stereo unspecified), -30.88%; to `Cc1ccc(CN2C[C@H]3CN(Cc4ccccc4Cl)CCN3C2=O)cc1`, 40.83%. To `O=C(NCCCO)Nc1cccc(Cl)c1F` belongs -5.28%. On to `Cc1ccsc1CN(CCN(C)C)C(=O)C1=NNC(=O)CC1`, for which the INHIBITION is on record as -1.87%. For the compound `Cn1cc(C(=O)N2CCCC(c3cc(O)n(C)n3)C2)cn1` (stereo unspecified), the INHIBITION is on record as 27.39%. To `Cc1csc(NC(=O)CN(C)CC2CCCN2c2cccnn2)n1` (stereo unspecified) belongs 9.17%; to `CN(Cc1ccccn1)C(C(=O)O)c1ccc2c(c1)OCO2` (stereo unspecified), 13.86%. As to `Cc1cc(C)n(C2CN(CCc3ccccn3)C2)n1`, the INHIBITION is -7.32%. Regarding `O=C(Cc1ccccc1F)N1C[C@@H]2COC[C@]2(COc2cccnc2)C1`, the INHIBITION is reported as -2.44%. `Cc1ccc(NS(=O)(=O)c2c[nH]c3ncccc23)nc1`: the INHIBITION was -27.36%.

Turning to `Cc1ccc(NC(=O)N(C)C)c(C(=O)OCC(=O)NC(C)C(C)C)c1` (stereo unspecified), the INHIBITION is reported as 20.34%. Then `CCn1ccnc1CN1CCCN(C(=O)c2cc(C)nn2CC)CC1`, with 11.09%. To `Cc1ncsc1C(=O)N1CCN(CCC(C)C)CC1` belongs 71.95%. In the case of `Cn1c(CN2CCCCC2)cc(=O)c(O)c1CN1CCCCC1`, the INHIBITION is 14.97%. `COc1ncccc1CNC(=O)NCCNC(=O)c1ccco1`: the INHIBITION is listed as 39.92%. With `O=C(Cc1ccccc1)C1CCCN(Cc2cncn2C2CCCC2)C1` (stereo unspecified), the INHIBITION was 19.75%.

Consider `O=C(C1CC1)N1CCCC1C1CCN(Cc2ccccc2)CC1` (stereo unspecified), for which the INHIBITION is 53.86%. `Cc1noc(C)c1CN1CCC(c2nc3cc(Cl)ccc3o2)CC1`: the INHIBITION is 32.43%.
